Assay [1] has as its target human RAR-related Orphan Receptor gamma (RORg), RORC (gene 6097) (UniProt P51449). In words: ATG_RORg_TRANS: Attagene TRANS-FACTORIAL HepG2 Assay for human RAR-related Orphan Receptor gamma (RORg) (AID 2283011; active means hit-call score of the fitted dose curve at least 0.9, where 1 is the maximum). Put shortly: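 Readout: reporter transcript induction (RT-PCR, fluorescent primer extension, capillary electrophoresis) after 24 h compound exposure of transiently transfected HepG2 cells carrying a RORg-Gal4 chimera and GAL4-UAS reporters; DMSO served as baseline, with increasing signal fitted.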

The target of assay [2] is human Thyroid Receptor alpha (THRa1), THRA (gene 7067) (UniProt P10827). In words: ATG_THRa1_TRANS: Attagene TRANS-FACTORIAL HepG2 Assay for human Thyroid Receptor alpha (THRa1) (AID 2283014; active means hit-call score of the fitted dose curve at least 0.9, where 1 is the maximum). An outline of the steps: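 HepG2 cells transiently transfected with multiplexed GAL4-UAS reporter units for exogenous chimeric THRa1-Gal4; reporter mRNA measured 24 h after dosing by RT-PCR, 6-FAM labelling, HpaI digestion and capillary electrophoresis. Gain-of-signal fitted versus DMSO baseline.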
human Thyroid Receptor alpha (THRa1), THRA (gene 7067), sequence (P10827 whole entry, looked up, the tested form may be a part): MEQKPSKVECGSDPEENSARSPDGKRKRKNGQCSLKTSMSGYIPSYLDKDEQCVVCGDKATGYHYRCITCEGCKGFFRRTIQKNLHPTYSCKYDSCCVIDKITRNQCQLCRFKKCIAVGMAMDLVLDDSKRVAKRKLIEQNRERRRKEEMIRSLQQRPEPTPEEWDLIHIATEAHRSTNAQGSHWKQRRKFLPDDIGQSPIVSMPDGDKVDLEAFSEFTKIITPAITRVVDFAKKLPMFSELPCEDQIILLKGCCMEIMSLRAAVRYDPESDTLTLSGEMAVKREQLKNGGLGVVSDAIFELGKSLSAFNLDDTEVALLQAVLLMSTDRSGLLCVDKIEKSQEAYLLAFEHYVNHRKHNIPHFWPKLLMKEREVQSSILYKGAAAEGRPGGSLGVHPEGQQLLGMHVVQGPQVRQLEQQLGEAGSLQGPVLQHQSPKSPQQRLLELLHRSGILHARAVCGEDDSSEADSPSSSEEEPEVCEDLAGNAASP

Read-out in assay [3]: E-selectin (Homo sapiens) (UniProt P16581)
In words: BSK_3C_Eselectin: BioMAP Diversity Plus: 3C Assay for Eselectin Biomarker Activity (AID 2283015).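 Further: cell surface E-selectin protein quantified by ELISA 24 h after dosing.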 As to conditions: primary human endothelial cells (HUVEC); actives raise or lower the signal. Put shortly:
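Primary human umbilical vein endothelial cells (3C system) were dosed with chemical and cell-surface E-selectin measured by ELISA 24 h later. Bidirectional curve fitting used DMSO as negative control and baseline.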

Read-out in assay [4]: Interleukin-1 alpha (IL1a), IL1A (gene 3552)
In words: BSK_BE3C_IL1a: BioMAP Diversity Plus: BE3C Assay for Interleukin-1 alpha (IL1a) Biomarker Activity (AID 2283016). To be noted: primary human bronchial epithelial cells; actives raise or lower the signal. Put shortly:
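BE3C primary human bronchial epithelium; cpd 24 h; IL-1a by ELISA; bidirectional fit vs DMSO; parallel SRB (0.1% SRB, 10% TCA fix, 560 nm) for cytotoxicity.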

Read-out in assay [5]: Monocyte Chemoattractant Protein-1 (MCP1), CCL2 (gene 6347)
In words: BSK_3C_MCP1: BioMAP Diversity Plus: 3C Assay for Monocyte Chemoattractant Protein-1 (MCP1) Biomarker Activity (AID 2283017). To be noted: primary human endothelial cells (HUVEC); actives raise or lower the signal. Put shortly: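 Primary human umbilical vein endothelial cells (3C system) were exposed to test chemical for 24 h, after which MCP-1 was quantified by ELISA. Activity was fitted bidirectionally against DMSO as negative control and baseline.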

Read-out in assay [6]: Monocyte Chemoattractant Protein-1 (MCP1), CCL2 (gene 6347)
In words: BSK_4H_MCP1: BioMAP Diversity Plus: 4H Assay for Monocyte Chemoattractant Protein-1 (MCP1) Biomarker Activity (AID 2283018). To be noted: primary human endothelial cells (HUVEC); actives raise or lower the signal. An outline of the steps: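 ELISA read-out of MCP-1 from human vascular endothelial primary cells taken at 24 hours after compound exposure. Activity was fitted in both directions relative to DMSO, which served as negative control.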

Read-out in assay [7]: Human Leukocyte Antigen - DR isotype (HLADR), HLA-DRA (gene 3122)
In words: BSK_3C_HLADR: BioMAP Diversity Plus: 3C Assay for Human Leukocyte Antigen - DR isotype (HLADR) Biomarker Activity (AID 2283019). As to conditions: primary human endothelial cells (HUVEC); actives raise or lower the signal. Put shortly: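 Primary human umbilical vein endothelial cells (3C system) were dosed with compound and cell-surface HLA-DR was quantified by ELISA at 24 h. Activity was fitted bidirectionally against DMSO as negative control and baseline.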

Read-out in assay [8]: Interleukin-8 (IL8), CXCL8 (gene 3576)
In words: BSK_3C_IL8: BioMAP Diversity Plus: 3C Assay for Interleukin-8 (IL8) Biomarker Activity (AID 2283020). As to conditions: primary human endothelial cells (HUVEC); actives raise or lower the signal. An outline of the steps:
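ELISA read-out of IL-8 from human umbilical vein endothelium, measured 24 h after chemical dosing. Activity is expressed relative to DMSO negative control, with both increases and decreases fitted.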

Read-out in assay [9]: Monokine induced gamma interferon (MIG), CXCL9 (gene 4283)
In words: BSK_3C_MIG: BioMAP Diversity Plus: 3C Assay for Monokine induced gamma interferon (MIG) Biomarker Activity (AID 2283021). To be noted: primary human endothelial cells (HUVEC); actives raise or lower the signal. An outline of the steps:
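Read-out is ELISA detection of MIG on human umbilical vein endothelial cells, taken 24 h after dosing. Gain or loss of signal was scored relative to DMSO controls using bidirectional curve fitting.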

Read-out in assay [10]: Matrix Metallopeptidase 1 (MMP1), MMP1 (gene 4312)
In words: BSK_BE3C_MMP1: BioMAP Diversity Plus: BE3C Assay for Matrix Metallopeptidase 1 (MMP1) Biomarker Activity (AID 2283024). To be noted: primary human bronchial epithelial cells; actives raise or lower the signal. An outline of the steps:
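Human bronchial epithelial cells (BE3C system) exposed to compound for 24 h; MMP1 then quantified by ELISA. Activity was fitted in both directions relative to DMSO.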

A short description of assay [11]: BSK_3C_Vis: BioMAP Diversity Plus: 3C Assay for Morphology Visualization (AID 2283025).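 Further: fitted both ways so gain or loss versus DMSO counts.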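 On AC50: light microscopy image of cell morphology used as background control.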 As to conditions: primary human endothelial cells (HUVEC). Put shortly:
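Chemicals were added to primary human umbilical vein endothelium, cells were incubated 24 h, and morphology was then visualized by light microscopy. Gain or loss of signal was fitted bidirectionally relative to DMSO.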

Read-out in assay [12]: Pselectin, SELP (gene 6403)
In words: BSK_4H_Pselectin: BioMAP Diversity Plus: 4H Assay for Pselectin Biomarker Activity (AID 2283026). To be noted: primary human endothelial cells (HUVEC); actives raise or lower the signal. Put shortly: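 ELISA read-out of P-selectin on human umbilical vein endothelium after 24 h of dosing. Values derive from bidirectional fitting relative to DMSO. Parallel SRB protein staining flagged overt cytotoxicity.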

Assay [13] is described as follows: BSK_4H_SRB: Viability Assessment in the BioMAP Diversity Plus: 4H Assay (AID 2283027).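 Further: cells exposed to compound for 24 h before staining.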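 On AC50: curves fitted both ways versus DMSO so AC50 may be loss or gain.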 To be noted: primary human endothelial cells (HUVEC). An outline of the steps: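 Human umbilical vein endothelial cells, 24 h after chemical dosing; total protein measured by 0.1% sulforhodamine B staining after 10% TCA fixation, read at 560 nm. Bidirectional fitting against DMSO.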

The nature of assay [14]: BSK_BE3C_SRB: Viability Assessment in the BioMAP Diversity Plus: BE3C Assay (AID 2283028). As to conditions: primary human bronchial epithelial cells. An outline of the steps:
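Human primary bronchial epithelial cells were exposed to test chemicals for 24 h. Total protein in parallel cultures was then measured by staining with 0.1% sulforhodamine B after 10% TCA fixation, with absorbance read at 560 nm. Activity was fitted bidirectionally against DMSO.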

Read-out in assay [15]: Thrombomodulin, THBD (gene 7056)
In words: BSK_3C_Thrombomodulin: BioMAP Diversity Plus: 3C Assay for Thrombomodulin Biomarker Activity (AID 2283029). To be noted: primary human endothelial cells (HUVEC); actives raise or lower the signal. Put shortly: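 Read-out is ELISA of thrombomodulin on human umbilical vein endothelium 24 h after chemical dosing. Gain or loss of signal is scored relative to DMSO. Overt cytotoxicity is checked in parallel cultures by sulforhodamine B staining.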

Assay [16] deals with Retinoic acid receptor RXR-alpha (Homo sapiens) (UniProt P19793). In words: ATG_RXRa_TRANS: Attagene TRANS-FACTORIAL HepG2 Assay for human Retinoid X Receptor alpha (RXRa) (AID 2283012; active means hit-call score of the fitted dose curve at least 0.9, where 1 is the maximum). An outline of the steps: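 Transient transfection of human HepG2 with multiple GAL4-UAS reporter constructs; 24 h compound exposure; total RNA isolated, reverse-transcribed, PCR-amplified, 6-FAM labelled, HpaI-cut, resolved by capillary electrophoresis. Positive-direction fit versus DMSO.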
Retinoic acid receptor RXR-alpha (Homo sapiens), sequence (P19793 whole entry, looked up, the tested form may be a part): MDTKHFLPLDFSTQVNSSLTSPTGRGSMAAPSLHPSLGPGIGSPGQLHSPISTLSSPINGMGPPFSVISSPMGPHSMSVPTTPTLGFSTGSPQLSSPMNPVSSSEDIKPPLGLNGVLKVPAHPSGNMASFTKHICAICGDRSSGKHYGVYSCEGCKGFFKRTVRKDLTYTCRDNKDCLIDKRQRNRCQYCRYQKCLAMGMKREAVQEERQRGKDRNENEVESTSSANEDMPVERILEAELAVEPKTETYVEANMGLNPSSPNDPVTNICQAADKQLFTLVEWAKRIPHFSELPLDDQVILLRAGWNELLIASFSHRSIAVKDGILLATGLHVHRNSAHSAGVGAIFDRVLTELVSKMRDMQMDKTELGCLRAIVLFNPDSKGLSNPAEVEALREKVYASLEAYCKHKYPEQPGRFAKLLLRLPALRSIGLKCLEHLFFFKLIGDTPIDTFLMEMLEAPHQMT

For assay [17], the target named is human Retinoid X Receptor beta (RXRb), RXRB (gene 6257) (UniProt P28702). In words: ATG_RXRb_TRANS: Attagene TRANS-FACTORIAL HepG2 Assay for human Retinoid X Receptor beta (RXRb) (AID 2283013; active means hit-call score of the fitted dose curve at least 0.9, where 1 is the maximum). An outline of the steps:
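Transfect HepG2 with GAL4-UAS multi-reporter constructs (chimeric NR-Gal4, TRANS format); dose compound 24 h; isolate RNA, RT-PCR, FAM primer extension, HpaI digest; quantify by capillary electrophoresis; positive direction vs DMSO.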

For assay [18], the target named is human Vitamin D Receptor (VDR), VDR (gene 7421) (UniProt P11473). In words: ATG_VDR_TRANS: Attagene TRANS-FACTORIAL HepG2 Assay for human Vitamin D Receptor (VDR) (AID 2283022; active means hit-call score of the fitted dose curve at least 0.9, where 1 is the maximum). Put shortly:
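HepG2 cells were transiently transfected with multiple GAL4-UAS reporter units, so signal reflects exogenous chimeric receptor-Gal4 activity. After 24 h compound exposure, reporter mRNA was measured by RT-PCR, fluorescent labelling and capillary electrophoresis, fitted for gain of signal versus DMSO.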

Assay [19] can be described thus: BSK_3C_SRB: Viability Assessment in the BioMAP Diversity Plus: 3C Assay (AID 2283023).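 Further: fitted both ways against DMSO so a hit may be signal rise or drop.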 As to conditions: primary human endothelial cells (HUVEC). An outline of the steps:
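Primary human umbilical vein endothelial cells in the 3C system were read 24 h after compound dosing. Total protein was stained with 0.1% sulforhodamine B after 10% TCA fixation and read at 560 nm, with bidirectional fitting against DMSO as baseline.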

“And” between values parts separate entries of the source, which are not always exact repeats. Equal entries are not always repeated. Inconclusive results are not listed. The source made the active and inactive calls. How the source made its calls, unless noted: active means hit-call score of the fitted dose curve at least 0.9, where 1 is the maximum; inactive means score below 0.9.

human Retinoid X Receptor beta (RXRb), RXRB (gene 6257), sequence (P28702 whole entry, looked up, the tested form may be a part): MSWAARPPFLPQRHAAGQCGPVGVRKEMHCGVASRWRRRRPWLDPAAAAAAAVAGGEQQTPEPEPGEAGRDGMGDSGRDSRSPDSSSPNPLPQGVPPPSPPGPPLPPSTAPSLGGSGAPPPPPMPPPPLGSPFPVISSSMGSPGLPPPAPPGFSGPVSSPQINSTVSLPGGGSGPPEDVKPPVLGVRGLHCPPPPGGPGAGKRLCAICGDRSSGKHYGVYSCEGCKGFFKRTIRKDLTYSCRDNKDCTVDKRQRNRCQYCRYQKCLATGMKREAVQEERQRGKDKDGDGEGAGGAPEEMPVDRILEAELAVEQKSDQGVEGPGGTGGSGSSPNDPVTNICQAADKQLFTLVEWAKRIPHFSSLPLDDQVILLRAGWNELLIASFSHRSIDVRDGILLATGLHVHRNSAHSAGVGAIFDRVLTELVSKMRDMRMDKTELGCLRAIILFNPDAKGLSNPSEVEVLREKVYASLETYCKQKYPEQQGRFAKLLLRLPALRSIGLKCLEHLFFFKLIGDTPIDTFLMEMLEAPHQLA
human RAR-related Orphan Receptor gamma (RORg), RORC (gene 6097), sequence (P51449 whole entry, looked up, the tested form may be a part): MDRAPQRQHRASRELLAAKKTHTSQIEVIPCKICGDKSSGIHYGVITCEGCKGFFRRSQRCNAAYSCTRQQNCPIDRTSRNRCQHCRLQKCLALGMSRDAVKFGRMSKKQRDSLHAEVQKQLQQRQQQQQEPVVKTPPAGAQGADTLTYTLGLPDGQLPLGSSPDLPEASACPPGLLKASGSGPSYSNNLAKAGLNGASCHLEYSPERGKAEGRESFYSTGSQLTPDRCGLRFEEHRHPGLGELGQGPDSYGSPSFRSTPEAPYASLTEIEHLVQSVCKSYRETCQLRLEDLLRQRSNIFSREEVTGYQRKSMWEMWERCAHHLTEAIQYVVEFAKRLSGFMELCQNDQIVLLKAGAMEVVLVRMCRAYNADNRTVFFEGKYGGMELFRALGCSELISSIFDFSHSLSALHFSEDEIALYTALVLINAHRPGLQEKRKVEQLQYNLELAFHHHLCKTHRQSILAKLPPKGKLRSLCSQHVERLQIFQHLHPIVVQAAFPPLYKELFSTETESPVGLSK
E-selectin (Homo sapiens), sequence (P16581 whole entry, looked up): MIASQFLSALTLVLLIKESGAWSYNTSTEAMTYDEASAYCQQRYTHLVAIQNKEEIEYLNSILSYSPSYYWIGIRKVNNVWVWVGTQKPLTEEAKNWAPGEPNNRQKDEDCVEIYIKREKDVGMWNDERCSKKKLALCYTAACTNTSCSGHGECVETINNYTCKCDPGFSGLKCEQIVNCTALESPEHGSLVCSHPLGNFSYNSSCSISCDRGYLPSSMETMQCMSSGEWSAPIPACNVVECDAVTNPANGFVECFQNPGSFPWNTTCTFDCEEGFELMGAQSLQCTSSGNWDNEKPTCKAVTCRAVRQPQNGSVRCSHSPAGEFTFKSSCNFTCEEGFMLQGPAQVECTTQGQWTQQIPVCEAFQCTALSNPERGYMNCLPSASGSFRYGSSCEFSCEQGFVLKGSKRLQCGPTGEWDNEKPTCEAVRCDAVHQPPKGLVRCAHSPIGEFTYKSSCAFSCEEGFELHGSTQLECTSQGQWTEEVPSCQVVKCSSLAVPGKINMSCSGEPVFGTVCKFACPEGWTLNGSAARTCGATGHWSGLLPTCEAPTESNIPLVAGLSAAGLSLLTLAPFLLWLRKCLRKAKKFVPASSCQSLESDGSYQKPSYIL
human Vitamin D Receptor (VDR), VDR (gene 7421), sequence (P11473 whole entry, looked up, the tested form may be a part): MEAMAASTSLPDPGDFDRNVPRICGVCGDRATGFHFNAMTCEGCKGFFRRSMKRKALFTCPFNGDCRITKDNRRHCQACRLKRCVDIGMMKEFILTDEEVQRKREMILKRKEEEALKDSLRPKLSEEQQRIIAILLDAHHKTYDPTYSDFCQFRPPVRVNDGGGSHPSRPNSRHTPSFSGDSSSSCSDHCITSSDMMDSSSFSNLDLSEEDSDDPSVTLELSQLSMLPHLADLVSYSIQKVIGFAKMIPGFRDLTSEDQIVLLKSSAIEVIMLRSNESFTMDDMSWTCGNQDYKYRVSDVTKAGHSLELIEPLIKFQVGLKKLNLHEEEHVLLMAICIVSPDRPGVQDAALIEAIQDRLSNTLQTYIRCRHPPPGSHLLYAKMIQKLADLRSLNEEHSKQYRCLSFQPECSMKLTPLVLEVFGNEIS

Regarding `[N-]=[N+]=[N-]`, the molecule was classed as inactive in [1], in assay [2], in assay [3], in assay [4], in assay [5] and in [6]. Further, the outcome in assay [7], in [8], in assay [9], in assay [10], in [11] and in assay [12] was inactive. Also, the result in assay [13], in assay [14] and in [15] was inactive.
As to `O=P(Oc1ccccc1)(Oc1ccccc1)Oc1ccccc1`, the molecule was classed as inactive in assay [16], in assay [17], in assay [2], in assay [3], in assay [4] and in assay [9]. Also, the molecule was classed as inactive in [18], in assay [10], in assay [14] and in assay [15]. Further, the AC50 in assay [5] was 33.5 µM (active); in assay [7] it was 33.1 µM (active); in assay [8], 29.4 µM (active); in assay [19], 30.2 µM (active); in assay [11], 37.5 µM (active); in assay [12] it was 33.2 µM (active). Further, the AC50 in assay [13] was 28.8 µM (active).
On to `CCOC(=O)c1ccccc1C(=O)OCC`, for which the result in assay [1], in [17], in assay [3], in [4], in [5] and in assay [7] was inactive. In addition, the outcome in assay [8], in assay [9], in assay [18], in assay [19], in assay [10] and in assay [11] was inactive. Moreover, the result in [12], in assay [13], in assay [14] and in assay [15] was inactive.
Consider `FC(F)(F)c1ccc(Cl)cc1`, for which the call in [16] was inactive.
Turning to `COC(=O)C(F)(F)C(F)(F)OC(F)(C(F)(F)F)C(F)(F)OC(F)=C(F)F` (stereo unspecified), the outcome in assay [1], in assay [16], in assay [2], in assay [3], in assay [4] and in [5] was inactive. Further, the result in [7], in [8], in assay [9], in assay [18], in assay [19] and in assay [12] was inactive. Besides, the outcome in [13], in assay [14] and in assay [15] was inactive. In addition, the AC50 was 31.8 µM (active) and 41.3 µM (active) and 28.2 µM (active) in assay [17]; 1.48 µM (active) and 2.55 µM (active) in assay [10].

By AC50 is commonly meant the midpoint of the concentration-response curve, whichever way the signal moves.
